# Screens (PubChem BioAssay)
# In the library only some 3.4% were active in any assay of this set; here they are far more common.
# ADAM10 inh: inhibits human ADAM10; recombinant ADAM10, EDANS/DABCYL FRET peptide cleavage, 3 h; inhibition, % at 7 µM; hit rate 0.62% among 370,000; AID 720582;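 active = inhibition above a per-campaign cutoff equal to the mean of compounds falling between control-based bounds plus 3 SD, cut at about 20% in these data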;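 note: 0% = DMSO wells while the 100% control is not disclosed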
# Target sequence (O14672 214-748 limits assumed): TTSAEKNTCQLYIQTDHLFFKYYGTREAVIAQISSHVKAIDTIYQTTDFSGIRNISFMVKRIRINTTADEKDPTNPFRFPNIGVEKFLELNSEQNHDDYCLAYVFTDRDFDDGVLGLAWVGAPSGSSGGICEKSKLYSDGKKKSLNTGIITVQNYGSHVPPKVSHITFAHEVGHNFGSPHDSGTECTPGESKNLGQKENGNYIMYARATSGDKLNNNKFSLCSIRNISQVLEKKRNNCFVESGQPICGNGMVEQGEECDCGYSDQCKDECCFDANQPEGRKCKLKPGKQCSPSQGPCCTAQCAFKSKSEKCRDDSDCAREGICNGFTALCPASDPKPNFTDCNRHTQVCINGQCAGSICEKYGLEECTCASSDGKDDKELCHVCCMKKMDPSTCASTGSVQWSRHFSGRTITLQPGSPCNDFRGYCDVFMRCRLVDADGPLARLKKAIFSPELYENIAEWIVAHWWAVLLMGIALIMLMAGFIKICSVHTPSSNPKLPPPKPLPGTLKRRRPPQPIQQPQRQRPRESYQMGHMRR
# NRP1-CendR mod: NRP-1/CendR interaction modulation | FAM-RPARPAR peptide binding to NRP-1, fluorescence polarization | O14786 | AID 602438 | inhibition, % at 25 µM | hit rate 0.85% among 360,000;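 active = inhibition or corrected inhibition above about 18%, plus a signal ratio from 0.5 to 1.5, limit read from the data, passing the limit was not always enough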
# sPLA2-III inh: Blocks human group III sPLA2 activity; Q9NZ20; QFRET BODIPY PC-A2 liposome hydrolysis, fluorescence; inhibition, % at 12.2 µM; hit rate 0.56% among 370,000;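 active = inhibition above mean plus 3 SD of compounds lying within the high and low control bounds, cut at about 19% in these data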;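 note: 0% = median of test compound wells and 100% = no enzyme DMSO wells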
# ADAM17 inh: ADAM17 inhibition, QFRET primary screen. recombinant ADAM17, EDANS/DABCYL FRET peptide cleavage. hit rate 0.83% among 370,000. P78536. inhibition, % at 6.95 µM;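 active = inhibition above the mean of compounds lying between control limits plus 3 SD, set per campaign, cut at about 8.5% in these data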;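 note: 0% = DMSO-only wells as the low control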
# proKLK7 act: activators of human kallikrein-7 zymogen. P49862. purified proKLK7, EDANS-DABCYL substrate fluorescence; 100% is mature enzyme control, 0% vehicle. activation, % at 7 µM. hit rate 0.9% among 370,000;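 active = activation above the mean of all tested compounds plus 3 SD, computed per campaign excluding outliers beyond control limits, cut at about 13% in these data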
# hGIII sPLA2 conf: human GIII-sPLA2 inhibition, confirmation. AID 743280. inhibition, % at 12.2 µM. shares compounds with sPLA2-III inh. recombinant hGIII-sPLA2, BODIPY PC-A2 QFRET fluorescence. hit rate 34% among 2,000;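 active = mean inhibition across triplicates above the hit cutoff set in the earlier primary screen, cut at about 19% in these data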;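 note: 0% = enzyme with DMSO and 100% = DMSO wells lacking enzyme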
# BODIPY interf: 535nm fluorescence interference, HGIII-sPLA2 counter-screen; BODIPY FL product fluorescence interference, QFRET; hit rate 8.5% among 2,000; AID 743282; inhibition, % at 12.2 µM; shares compounds with sPLA2-III inh;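 active = average inhibition above the solvent-only control mean plus 3 SD, cut at about 6% in these data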;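 note: 0% = DMSO with substrate plus product and 100% = DMSO with substrate alone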
# * = called active by the depositor; . = no result given.
SMILES,ADAM10 inh,NRP1-CendR mod,sPLA2-III inh,ADAM17 inh,proKLK7 act,hGIII sPLA2 conf,BODIPY interf
CCN(CC)C(=O)/C(=C/c1ccc2c(c1)OCO2)NC(=O)c1ccc(Br)cc1,-12,0,20*,2,0,4,-15
COCCCNC(=S)N1CCN(c2nc(-c3ccc(F)cc3)cs2)CC1,8,6,3,0,-1,.,.
COc1ccc2c(c1)CCCN2C(=O)C1CCCN(S(=O)(=O)c2cccc3ccccc23)C1 (centres undefined),12,.,-11,4,1,.,.
Cc1ccc(C)c(NC(=S)Nc2ncccc2C)c1,4,-4,19*,0,0,10,-8
CCCCNC(=S)NNC(=O)c1nn(C)c(C)c1Cl,14,-6,23*,-4,0,21*,0
O=C(NCc1ccc(C(=O)N2CCOCC2)cc1)c1cccc(Br)c1,-5,.,0,-2,0,.,.
S=c1[nH]nc(-c2ccco2)n1-c1cccc2ccccc12,12,-9,21*,5,-1,25*,3
CN(Cc1ccccc1)C(=O)c1csc([C@@H]2O[C@H](CO)[C@@H](O)[C@H]2O)n1,-23,-1,20*,-3,-1,-6,-4
CCC(=O)NC(c1ccc(C)cc1)c1ccc2cccnc2c1O (centres undefined),7,2,21*,0,1,16,-12
O=C(NC(=S)NC1CCC(O)CC1)c1ccco1 (centres undefined),-17,7,20*,-4,-1,1,-4
Fc1cnc(N2CCOCC2)nc1N1CCc2ccccc21,-19,11,5,-9,1,.,.
CC(C)NC(=S)NC(c1ccccc1)(c1ccccc1)c1ccccc1,14,1,22*,2,0,29*,-12
CCOC(=O)c1cccc(NC(=O)CN(C)S(=O)(=O)c2cc3ccccc3s2)c1,12,.,-34,4,0,.,.
O=C(Nc1ccc(C(F)(F)F)cc1)C1(c2ccccc2)CC1,-13,8,25*,-5,1,4,-11
COc1ccc(NC(=S)N2CCN(c3ccc4c(c3)C3CCN(C(=O)OCc5ccccc5)C4C3)CC2)c(OC)c1 (centres undefined),-1,4,25*,4,0,5,-22
O=C(N/N=C/c1c(O)ccc2ccccc12)c1ccc(Br)o1,-5,-82,19*,1,-2,-2,-2
CC(C)CN1C(=O)c2ccc(NC(=O)c3ccco3)cc2C1=O,-39,1,5,-21,0,.,.
C=CCn1c(O)c(N=NC(=S)Nc2ccccc2F)c2cc(S(=O)(=O)N3CCOCC3)ccc21,8,-10,21*,8,-1,26*,-11
O=C1c2ccccc2C(=O)N1CCSc1n[nH]c(=S)s1,1,-13,20*,0,0,25*,5
CC1(C)OC2CC(=O)OCC23C1CC(=O)C1(C)C3CCC2(C)C(c3ccoc3)OC(=O)C3OC321 (centres undefined),-8,7,0,-2,0,.,.
COCC(=O)N(c1ccc(C(C)C)cc1)C1C=CS(=O)(=O)C1 (centres undefined),-8,2,19*,-2,0,-4,-8
S=C(NC1CCCC1)NC1CC1,-2,-4,21*,-1,0,3,-5
Cc1sc2nc(COC(=O)CNC(=O)c3ccc(F)cc3Cl)[nH]c(=O)c2c1C,3,.,0,5,0,.,.
Cc1ccc(NC(=O)COC(=O)c2ccc(=O)n(Cc3ccccc3)n2)cc1F,-15,-13,8,-1,1,.,.
Cc1cc(C)cc(N(CC(=O)NC2CCC(C)CC2)S(=O)(=O)c2ccc(Cl)s2)c1 (centres undefined),-5,.,5,1,1,.,.
SMILES,ADAM10 inh,NRP1-CendR mod,sPLA2-III inh,ADAM17 inh,proKLK7 act,hGIII sPLA2 conf,BODIPY interf
Cc1ccc(C2CC2C(=O)NNC(=S)Nc2ccc(Cl)cc2)cc1 (centres undefined),18,6,21*,5,0,9,12*
CC[C@@]1(c2ccc(C)cc2)C(=O)N(C(=O)OC(C)C)N1C(=O)OC(C)C,4,.,14,5,-1,.,.
CN(CCO)c1ccc2c(c1)Oc1ccccc1CN(Cc1cn(Cc3ccccc3C(F)(F)F)nn1)S2(=O)=O,-2,.,1,5,0,.,.
COCC(=O)N1CCN(C(=O)C(=O)c2cccc(C(F)(F)F)c2)CC1,-21,.,23*,-4,0,1,-2
COc1ccc(CNC(C)CCc2ccccc2)cc1 (centres undefined),1,-4,20*,-4,0,9,-16
CCOc1cnc(-c2ccc(Cl)cc2)o1,-2,-8,11,-8,1,.,.
CCCCc1c(-c2ccccc2OC)ncn1C(C)c1ccccc1 (centres undefined),-3,.,-9,-1,0,.,.
Cc1cccc(C)c1NC(=S)NC1CCCCC1,-14,-4,24*,-2,0,21*,-5
CCOC(=O)c1[nH]c(C)c(C(=O)NC2CCCCC2)c1C,1,-1,0,0,1,.,.
CCNC(=S)NNC(=O)CSc1nnc(SCc2cccc3ccccc23)s1,9,.,7,3,0,.,.
COc1ccc(S(=O)(=O)N2CCCc3nc(C)c(C)cc32)cc1,-1,.,0,1,0,.,.
O=C1C(=Cc2cccc(Cl)c2)CCc2ccccc21,-13,13,21*,-1,0,-1,-3
O=C(CN1C(=O)S/C(=C/c2ccc(N3CCOCC3)cc2)C1=O)N1CCOCC1,-14,-70,22*,-1,1,-6,-12
COc1ccc(NC(=O)c2cc(-c3cc(F)ccc3OC(C)C)n[nH]2)c(C)c1,2,9,-8,1,0,.,.
Cc1ccc2c(c1)N(CCCC(=O)NCc1ccc(F)cc1)C(=O)CO2,-9,.,1,-3,0,.,.
CCOc1ccccc1NC(=O)CCCN1C(=S)NC(C)(C)CC1C (centres undefined),-6,22,22*,-5,0,20*,-9
O=C(CSc1nnc(COc2ccccc2)n1-c1ccccc1)Nc1ccc2c(c1)OCCO2,9,.,-22,1,0,.,.
COC(=O)[C@H](C)NC(=O)C(Cc1ccc2c(c1)OCO2)NC(C)=O (some centres undefined),0,.,6,4,0,.,.
CCOC(=O)c1cccc(NS(=O)(=O)c2cnc[nH]2)c1,-9,2,-4,0,0,.,.
Cc1cc(-c2n[nH]c(=S)n2N=Cc2ccc(O)cc2)n[nH]1,5,.,7,1,0,.,.
COc1ccc(C2CC(=O)Nc3cc(OC)c(OC)cc32)cc1 (centres undefined),-14,12,21*,-1,-1,1,-4
Cc1cc(NS(C)(=O)=O)c(=O)n(Cc2cccc(C(F)(F)F)c2)c1,-36,-25,21*,-16,0,17,-7
